For 19 compounds, IC50 results are on record in PubChem BioAssay AID488777 (Sanford-Burnham Center for Chemical Genomics, 2010).

Several values for one entry are separate records, joined by “and”; a condition that tells them apart may be missing. Identical values can stand only once. Values without a mark were called inactive. Activity calls are given as the source filed them. How the calls were made is not given here.

The nature of this experiment: AlphaScreen signal interference by SUMOylation inhibitors, SAR follow-up, artefact control for SUMOylation inhibitor project, biochemical (AID 488777). Particulars: purified counter-screen enzymes, TR-FRET, 60 min. In general terms: In Alpha technology, singlet oxygen from a donor bead excites a nearby acceptor bead.
In general, IC50 refers to the concentration needed to halve the response being measured. Regarding `CCCC1=NN(c2ccccc2)C(=O)/C1=C/c1ccc(OCc2ccc(C(=O)OC)cc2)cc1`, the IC50 was more than 100 µM.
To `CCCCn1c(N)c(S(=O)(=O)c2ccc(C)cc2)c2nc3ccccc3nc21` belongs more than 100 µM; to `C=C[C@H](Nc1ccccc1)C12C=CC(O1)C(C(=O)OC)=C2C(=O)OC` (some centres undefined), more than 100 µM.
For `CCCCn1c(NC(=O)c2ccc(Cl)cc2)c(C#N)c2nc3ccccc3nc21` the value was 54.4 µM (active); for `CCCCn1c(NC(=O)c2ccc(OC)cc2)c(S(=O)(=O)c2ccc(C)cc2)c2nc3ccccc3nc21`, more than 100 µM; for `COC(=O)C1=C(C(=O)OC)C2([C@@H](Cc3ccc(C)cc3)Nc3ccccc3)C=CC1O2` (some centres undefined), more than 100 µM.
As for `CCCCn1c(NC(=O)c2ccccc2)c(C#N)c2nc3ccccc3nc21`, the 50% inhibitory concentration (IC50) was 65.2 µM (active) and 91.7 µM (active).
For `CCC[C@H](Nc1ccccc1)C12C=CC(O1)C(C(=O)OC)=C2C(=O)OC` (some centres undefined) the value was more than 100 µM.
To `CCCCn1c(NC(=O)c2ccccc2)c(S(=O)(=O)c2ccc(C)cc2)c2nc3ccccc3nc21` belongs more than 100 µM.
In the case of `CCCCn1c(NC(=O)c2ccc(F)cc2)c(S(=O)(=O)c2ccc(C)cc2)c2nc3ccccc3nc21`, the IC50 is more than 100 µM.
To `CCCC1=NN(c2ccc(C(=O)O)cc2)C(=O)/C1=C/c1ccc(O)cc1` belongs more than 100 µM.
To `CCCCn1c(NC(C)=O)c(C#N)c2nc3ccccc3nc21` belongs more than 100 µM; to `COC(=O)[C@@H]1C2CCC([C@@H](Cc3ccccc3)Nc3ccccc3)(O2)[C@@H]1C(=O)OC` (some centres undefined), more than 100 µM; to `CCCCn1c(NC(=O)c2ccc(F)cc2)c(C#N)c2nc3ccccc3nc21`, 65.3 µM (active).
For `CCC[C@@H](Nc1ccccc1)C12C=CC(O1)C(C(=O)OC)=C2C(=O)OC` (some centres undefined) the value was more than 100 µM.
Regarding `C=CCn1c(NC(=O)c2ccccc2Cl)c(C#N)c2nc3ccccc3nc21`, the IC50 is more than 100 µM.
For `CCCC1=NN(c2ccc(C(=O)O)cc2)C(=O)/C1=C/c1ccc(OCc2ccccc2)cc1`, the IC50 was 16.4 µM (active).
As for `COC(=O)C1=C(C(=O)OC)C2([C@H](Cc3ccc(C)cc3)Nc3ccccc3)C=CC1O2` (some centres undefined), the IC50 is more than 100 µM.
To `COC(=O)C1=C(C(=O)OC)C2([C@@H](Cc3ccc(OC)cc3)Nc3ccccc3)C=CC1O2` (some centres undefined) belongs more than 100 µM.
